Results as given in PubChem BioAssay (EPA / NIEHS).
Several values for one entry are separate records, joined by “and”; a condition that tells them apart may be missing. Equal entries are not always repeated. Records with an inconclusive call do not appear. Activity calls are given as the source filed them. Rule for the calls: active = hit-call score of the fitted dose curve at least 0.9, where 1 is the maximum; inconclusive = response in the unintended direction; inactive = score below 0.9.

Each compound was assayed against human Peripheral-type Benzodiazepine Receptor (PBR), TSPO (gene 706) (UniProt P30536) (assay: NVS_MP_hPBR: NovaScreen (NVS) Membrane Protein Assay for human Peripheral-type Benzodiazepine Receptor (PBR) (AID 2283331)).
human Peripheral-type Benzodiazepine Receptor (PBR), TSPO (gene 706), sequence (P30536 whole entry, looked up): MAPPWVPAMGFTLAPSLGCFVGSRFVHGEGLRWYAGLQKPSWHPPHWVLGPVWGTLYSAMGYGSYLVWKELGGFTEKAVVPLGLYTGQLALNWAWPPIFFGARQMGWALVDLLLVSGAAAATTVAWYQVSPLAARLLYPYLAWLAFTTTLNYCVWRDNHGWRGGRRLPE
Description: NVS_MP_hPBR is a biochemical, single-readout assay that uses extracted gene-proteins from Human colonic cell membranes in a tissue-based cell-free assay. Measurements were taken 1 hour after chemical dosing in a 48-well plate.NVS_MP_hPBR is one of one assay component(s) measured or calculated from the NVS_MP_hPBR assay. It is designed to make measurements of radioligand binding, a form of binding reporter, as detected with scintillation counting signals by Filter-based radiodetection technology.Data from the assay component NVS_MP_hPBR was analyzed into 1 assay endpoint. This assay endpoint, NVS_MP_hPBR, was analyzed in the positive analysis fitting direction relative to DMSO as the negative control and baseline of activity. Using a type of binding reporter, loss-of-signal activity can be used to understand changes in the binding as they relate to the gene TSPO. Furthermore, this assay endpoint can be referred to as a primary readout, because the performed assay has only produced 1 assay endpoint. To generalize the intended target to other relatable targets, this assay endpoint is annotated to the transporter intended target family, where the subfamily is cholesterol transporter.
Binding assays used specific radioligands (tritiated, iodinated) with non-radioactive competitive displacement ligands in agonist or antagonist protocols (as indicated) and various reference compounds and inhibitors to titrate specific binding to receptors and transporters. Most enzyme assays (CYPs, kinases, phosphatases, proteases, HDACs) used recombinant protein and specific substrates (fluorescence mostly, some colorimetric and radioactive) and inhibitors, followed by a biochemical separation of substrate and product. All assays for the biochemical HTS were initially run in duplicate at a single concentration (10 uM for CYP450 assays and 25 uM for all others). […] Each assay was run with positive and negative controls, and concurrent controls on every plate. The follow-up (secondary) screen tested active chemical-pairs in concentration series, as well as a few additional assays not tested in the primary screen, some selected negative inactives, and several cases re-run in the concentration series for confirmatory purposes.

| SMILES | AC50 | outcome |
| --- | --- | --- |
| O=C1C(Cl)=C(Cl)C(=O)c2ccccc21 | 7.47 µM (active) | – |
| CC(C)CCCCCCOC(=O)c1ccccc1C(=O)OCCCCCCC(C)C | – | inactive |
| COP(=S)(OC)Oc1ccc(S(=O)(=O)N(C)C)cc1 | 5.32 µM (active) | – |
| C[C@H]1CCCC(=O)CCC/C=C/c2cc(O)cc(O)c2C(=O)O1 | 1.66 µM (active) | – |
| COP(=S)(OC)Oc1ccc(Sc2ccc(OP(=S)(OC)OC)cc2)cc1 | 1.16 µM (active) and 16.9 µM (active) | – |
| Clc1ccc(COC(Cn2ccnc2)c2ccc(Cl)cc2Cl)cc1 (stereo not given) | 1.09 µM (active) | – |
| CCCCCCCCC(=O)NCc1ccc(O)c(OC)c1 | 4.12 µM (active) | – |
| COc1cc(-c2ccc(N)c(OC)c2)ccc1N | 19.4 µM (active) | – |
| COP(=S)(OC)Oc1c(Cl)cc(C)cc1Cl | 9.23 µM (active) | – |
| CCOP(=S)(OCC)SCCS(=O)(=O)CC | 30.7 µM (active) | – |
| COP(=O)(OC)O/C(=C\Cl)c1cc(Cl)c(Cl)cc1Cl | 0.401 µM (active) | – |
| CCC[CH2][Sn]([CH2]CCC)([CH2]CCC)[O]C(=O)c1ccccc1 | 5.59 µM (active) | – |
| CCOC(=O)/C=C(C)/C=C/C[C@@H](C)CCCC(C)C | 33.2 µM (active) | – |
| CC(C)(c1ccc(OCC2CO2)cc1)c1ccc(OCC2CO2)cc1 (stereo not given) | 7.73 µM (active) | – |
| Oc1ccc(-c2ccccc2)cc1 | 43.8 µM (active) and 13.8 µM (active) | – |
| Cc1ccccc1C(=O)Nc1cccc(OC(C)C)c1 | 1.12 µM (active) | – |
| CCN1CCC2(CC1)COc1cc3c(cc12)N(C(=O)c1ccc(-c2ccc(-c4nnc(C)o4)cc2C)cc1)CC3 | 2.37 µM (active) | – |
| Nc1ccc(-c2ccc(N)c(Cl)c2)cc1Cl | 9.91 µM (active) | – |
| O=C(OC1CCCCC1)c1ccccc1C(=O)OC1CCCCC1 | 3.21 µM (active) and 6.79 µM (active) | – |
| c1cc[c]([Hg][c]2ccccc2)cc1 | 0.372 µM (active) | – |
